# Assays:
# Assay in all cases: DAPPL (digital affinity profiling via proximity ligation, sequencing); 10 mM Tris-HCl pH 7.5, 50 mM NaCl, 1 mM DTT, 4% glycerol, room temperature, 30 min; GST-TFs on glutathione beads, 16-mer random dsDNA library, 0.1% formaldehyde crosslink after washing; high values mean tight binding
# [1] = biological target: T1, FLI1 (Homo sapiens, UniProt Q01543 1-452); settings: protein: recombinant; tags: N-terminal GST; dsDNA, one strand shown
# T1 sequence: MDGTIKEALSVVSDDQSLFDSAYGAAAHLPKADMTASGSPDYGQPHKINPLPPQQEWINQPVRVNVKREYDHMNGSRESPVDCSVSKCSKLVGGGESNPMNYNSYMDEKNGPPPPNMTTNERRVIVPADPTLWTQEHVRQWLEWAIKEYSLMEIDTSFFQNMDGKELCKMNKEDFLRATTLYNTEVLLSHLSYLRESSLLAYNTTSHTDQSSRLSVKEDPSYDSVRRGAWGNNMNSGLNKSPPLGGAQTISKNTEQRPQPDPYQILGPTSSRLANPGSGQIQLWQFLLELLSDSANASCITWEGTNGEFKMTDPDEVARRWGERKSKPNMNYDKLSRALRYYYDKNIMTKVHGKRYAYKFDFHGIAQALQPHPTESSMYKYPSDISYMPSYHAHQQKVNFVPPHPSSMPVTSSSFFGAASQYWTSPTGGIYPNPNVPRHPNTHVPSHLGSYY
# How it was run: (§1)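 Sequencing on an Illumina NextSeq500 followed washing, crosslinking with 0.1% formaldehyde, proximity ligation (BsaI/T4 ligase, 1 h, 37 °C) and PCR amplification of pools that had been incubated for 30 min at room temperature with 200 nmole of a random double-stranded 16-mer DNA library in Tris/NaCl/DTT/glycerol buffer. Each pool held DNA-barcoded human transcription factors, expressed in yeast as GST fusions and captured on glutathione beads, plus a tag-only sample. Binding signal is a hexamer's read frequency for a factor divided by its frequency in the tag-only sample.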
# [2] = biological target: T2, ELK1 (Homo sapiens, UniProt P19419 1-428); settings: protein: recombinant; tags: N-terminal GST; dsDNA, one strand shown
# T2 sequence: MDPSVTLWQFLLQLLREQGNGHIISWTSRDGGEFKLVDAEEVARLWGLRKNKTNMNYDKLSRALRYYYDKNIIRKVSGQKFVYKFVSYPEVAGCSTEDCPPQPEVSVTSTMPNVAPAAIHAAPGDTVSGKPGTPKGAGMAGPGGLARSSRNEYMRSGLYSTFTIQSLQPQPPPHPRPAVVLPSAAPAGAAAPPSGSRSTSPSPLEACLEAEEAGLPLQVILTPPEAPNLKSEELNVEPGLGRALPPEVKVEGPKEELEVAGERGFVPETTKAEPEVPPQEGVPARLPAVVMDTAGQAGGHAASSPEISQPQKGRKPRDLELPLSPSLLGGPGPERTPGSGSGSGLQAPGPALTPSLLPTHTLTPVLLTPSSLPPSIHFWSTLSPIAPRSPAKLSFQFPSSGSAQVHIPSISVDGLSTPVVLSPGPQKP
# How it was run: as §1
# [3] = biological target: T3, GABPA (Homo sapiens, UniProt Q06546 1-454); settings: protein: recombinant; tags: N-terminal GST; dsDNA, one strand shown
# T3 sequence: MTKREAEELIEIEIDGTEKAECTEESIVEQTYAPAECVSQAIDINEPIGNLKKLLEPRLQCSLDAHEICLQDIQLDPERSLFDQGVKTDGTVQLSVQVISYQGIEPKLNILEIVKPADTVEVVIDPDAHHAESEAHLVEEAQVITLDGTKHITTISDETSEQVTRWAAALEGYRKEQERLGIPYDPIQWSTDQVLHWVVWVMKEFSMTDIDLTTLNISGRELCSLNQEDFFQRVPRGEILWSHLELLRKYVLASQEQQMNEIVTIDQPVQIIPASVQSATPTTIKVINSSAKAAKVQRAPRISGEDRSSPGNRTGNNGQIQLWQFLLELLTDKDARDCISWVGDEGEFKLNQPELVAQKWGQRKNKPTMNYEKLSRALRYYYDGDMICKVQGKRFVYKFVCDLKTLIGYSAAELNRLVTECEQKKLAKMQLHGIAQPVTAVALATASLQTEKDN
# How it was run: as §1
# [4] = biological target: T4, ERG (Homo sapiens, UniProt P11308 1-479); settings: protein: recombinant; tags: N-terminal GST; dsDNA, one strand shown
# T4 sequence: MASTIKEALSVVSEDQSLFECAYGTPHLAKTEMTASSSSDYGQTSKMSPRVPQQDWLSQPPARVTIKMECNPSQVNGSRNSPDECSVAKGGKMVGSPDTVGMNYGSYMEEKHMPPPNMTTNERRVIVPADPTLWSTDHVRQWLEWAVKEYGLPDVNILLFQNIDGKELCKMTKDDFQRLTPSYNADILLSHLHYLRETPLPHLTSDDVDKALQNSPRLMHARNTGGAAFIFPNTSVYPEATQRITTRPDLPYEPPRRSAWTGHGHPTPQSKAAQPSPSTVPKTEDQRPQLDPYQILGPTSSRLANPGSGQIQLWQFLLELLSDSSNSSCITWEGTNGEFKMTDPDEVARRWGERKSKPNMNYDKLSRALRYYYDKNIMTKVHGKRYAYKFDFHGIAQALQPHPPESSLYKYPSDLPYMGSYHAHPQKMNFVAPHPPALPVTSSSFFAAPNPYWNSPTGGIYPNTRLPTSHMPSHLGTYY
# How it was run: as §1
# [5] = biological target: ELF1 (Homo sapiens, UniProt P32519 1-619); settings: protein: recombinant; tags: N-terminal GST; dsDNA, one strand shown
# ELF1, sequence (P32519 whole entry): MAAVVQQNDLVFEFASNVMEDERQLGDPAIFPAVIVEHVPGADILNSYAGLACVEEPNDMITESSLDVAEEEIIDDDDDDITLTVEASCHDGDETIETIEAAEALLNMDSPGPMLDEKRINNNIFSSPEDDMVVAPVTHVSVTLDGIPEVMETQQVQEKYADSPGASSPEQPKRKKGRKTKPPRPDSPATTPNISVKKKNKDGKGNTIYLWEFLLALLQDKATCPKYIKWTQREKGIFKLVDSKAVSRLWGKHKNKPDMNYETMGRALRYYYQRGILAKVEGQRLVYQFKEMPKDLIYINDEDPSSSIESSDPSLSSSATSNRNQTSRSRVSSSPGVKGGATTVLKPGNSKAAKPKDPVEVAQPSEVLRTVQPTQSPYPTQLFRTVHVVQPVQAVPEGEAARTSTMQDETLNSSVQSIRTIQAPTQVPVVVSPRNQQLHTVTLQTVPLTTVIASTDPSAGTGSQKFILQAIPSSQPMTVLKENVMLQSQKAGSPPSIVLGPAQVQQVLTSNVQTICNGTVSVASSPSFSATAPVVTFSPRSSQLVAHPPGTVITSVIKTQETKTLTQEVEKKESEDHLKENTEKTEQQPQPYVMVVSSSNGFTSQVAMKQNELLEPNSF
# How it was run: as §1
# [6] = biological target: T5, EHF (Homo sapiens, UniProt Q9NZC4 1-300); settings: protein: recombinant; tags: N-terminal GST; dsDNA, one strand shown
# T5 sequence: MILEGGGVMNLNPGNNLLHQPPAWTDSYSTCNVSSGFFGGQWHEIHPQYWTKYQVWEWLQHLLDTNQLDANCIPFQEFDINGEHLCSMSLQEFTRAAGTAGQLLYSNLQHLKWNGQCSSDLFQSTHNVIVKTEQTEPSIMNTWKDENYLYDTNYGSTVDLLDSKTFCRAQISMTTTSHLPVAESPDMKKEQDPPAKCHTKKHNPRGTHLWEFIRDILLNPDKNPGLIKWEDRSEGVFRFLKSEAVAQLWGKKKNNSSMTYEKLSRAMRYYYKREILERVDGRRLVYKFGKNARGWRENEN
# How it was run: as §1
# [7] = biological target: SPI1 (Homo sapiens, UniProt P17947 1-270); settings: protein: recombinant; tags: N-terminal GST; dsDNA, one strand shown
# How it was run: as §1
# [8] = biological target: SPIB (Homo sapiens, UniProt Q01892 1-262); settings: protein: recombinant; tags: N-terminal GST; dsDNA, one strand shown
# SPIB, sequence (Q01892 whole entry): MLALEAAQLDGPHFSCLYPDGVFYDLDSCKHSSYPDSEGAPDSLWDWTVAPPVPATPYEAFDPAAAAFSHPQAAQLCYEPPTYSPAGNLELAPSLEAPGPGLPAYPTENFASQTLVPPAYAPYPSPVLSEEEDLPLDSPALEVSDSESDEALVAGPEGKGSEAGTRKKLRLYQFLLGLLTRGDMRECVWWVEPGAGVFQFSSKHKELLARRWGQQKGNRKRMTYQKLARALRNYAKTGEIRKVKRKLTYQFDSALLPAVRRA
# How it was run: as §1
# [9] = biological target: T6, ELK3 (Homo sapiens, UniProt P41970 1-407); settings: protein: recombinant; tags: N-terminal GST; dsDNA, one strand shown
# T6 sequence: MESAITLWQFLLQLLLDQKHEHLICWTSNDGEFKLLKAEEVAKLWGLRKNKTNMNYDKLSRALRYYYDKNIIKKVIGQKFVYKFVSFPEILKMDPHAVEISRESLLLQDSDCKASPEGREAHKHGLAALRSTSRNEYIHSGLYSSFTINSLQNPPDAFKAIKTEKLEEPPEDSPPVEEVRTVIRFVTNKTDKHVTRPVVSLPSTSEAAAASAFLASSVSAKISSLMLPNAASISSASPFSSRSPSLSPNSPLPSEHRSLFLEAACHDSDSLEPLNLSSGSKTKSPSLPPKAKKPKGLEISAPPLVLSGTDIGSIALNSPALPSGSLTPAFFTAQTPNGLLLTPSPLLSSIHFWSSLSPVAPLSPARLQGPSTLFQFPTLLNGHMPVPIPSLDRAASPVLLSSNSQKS
# How it was run: as §1
# [10] = biological target: T7, FEV (Homo sapiens, UniProt Q99581 1-238); settings: protein: recombinant; tags: N-terminal GST; dsDNA, one strand shown
# T7 sequence: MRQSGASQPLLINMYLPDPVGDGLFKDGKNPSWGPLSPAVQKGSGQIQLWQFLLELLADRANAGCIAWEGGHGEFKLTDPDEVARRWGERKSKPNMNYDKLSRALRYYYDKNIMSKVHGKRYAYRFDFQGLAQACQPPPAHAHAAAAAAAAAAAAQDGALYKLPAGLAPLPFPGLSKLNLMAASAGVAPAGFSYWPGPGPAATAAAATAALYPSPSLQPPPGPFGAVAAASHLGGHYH
# How it was run: as §1
# [11] = biological target: ETV5 (Homo sapiens, UniProt P41161 1-510); settings: protein: recombinant; tags: N-terminal GST; dsDNA, one strand shown
# ETV5, sequence (P41161 whole entry): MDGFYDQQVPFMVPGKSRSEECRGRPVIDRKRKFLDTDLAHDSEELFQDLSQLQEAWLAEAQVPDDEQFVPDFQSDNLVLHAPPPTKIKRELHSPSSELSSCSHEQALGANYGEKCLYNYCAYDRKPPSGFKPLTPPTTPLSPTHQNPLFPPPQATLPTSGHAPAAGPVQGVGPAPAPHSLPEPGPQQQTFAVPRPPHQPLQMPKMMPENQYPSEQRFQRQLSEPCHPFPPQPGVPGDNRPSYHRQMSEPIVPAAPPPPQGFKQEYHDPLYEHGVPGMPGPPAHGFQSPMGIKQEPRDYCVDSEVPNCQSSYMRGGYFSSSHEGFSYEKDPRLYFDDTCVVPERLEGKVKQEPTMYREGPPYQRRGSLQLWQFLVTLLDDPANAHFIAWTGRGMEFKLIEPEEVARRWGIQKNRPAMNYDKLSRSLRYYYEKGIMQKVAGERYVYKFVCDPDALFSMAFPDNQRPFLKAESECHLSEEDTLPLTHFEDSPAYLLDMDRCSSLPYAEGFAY
# How it was run: as §1
# [12] = biological target: HSF1 (Homo sapiens, UniProt Q00613 1-529); settings: protein: recombinant; tags: N-terminal GST; chain copies: 3; dsDNA, one strand shown
# HSF1, sequence (Q00613 whole entry): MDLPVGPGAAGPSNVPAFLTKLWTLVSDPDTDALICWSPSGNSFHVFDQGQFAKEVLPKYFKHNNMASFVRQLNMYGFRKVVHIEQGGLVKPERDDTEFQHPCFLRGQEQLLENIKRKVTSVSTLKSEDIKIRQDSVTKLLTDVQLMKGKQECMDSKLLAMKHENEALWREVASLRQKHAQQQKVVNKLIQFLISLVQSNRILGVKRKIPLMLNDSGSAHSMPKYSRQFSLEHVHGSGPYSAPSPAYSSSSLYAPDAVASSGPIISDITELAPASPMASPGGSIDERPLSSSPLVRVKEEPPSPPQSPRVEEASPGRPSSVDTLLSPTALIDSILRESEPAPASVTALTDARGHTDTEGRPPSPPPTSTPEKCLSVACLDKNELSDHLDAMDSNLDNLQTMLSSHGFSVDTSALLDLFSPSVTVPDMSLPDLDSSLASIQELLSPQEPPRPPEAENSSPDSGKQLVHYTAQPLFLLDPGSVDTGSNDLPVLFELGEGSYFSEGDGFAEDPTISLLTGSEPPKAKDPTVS
# How it was run: as §1
# [13] = biological target: T8, SPIC (Homo sapiens, UniProt Q8N5J4 1-248); settings: protein: recombinant; tags: N-terminal GST; dsDNA, one strand shown
# T8 sequence: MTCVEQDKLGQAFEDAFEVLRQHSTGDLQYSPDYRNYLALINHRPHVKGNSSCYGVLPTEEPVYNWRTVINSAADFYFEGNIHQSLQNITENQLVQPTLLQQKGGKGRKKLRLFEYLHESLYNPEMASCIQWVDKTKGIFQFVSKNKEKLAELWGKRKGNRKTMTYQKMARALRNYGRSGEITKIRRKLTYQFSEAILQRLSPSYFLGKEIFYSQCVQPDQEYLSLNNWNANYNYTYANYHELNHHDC
# How it was run: as §1
# [14] = biological target: ELF4 (Homo sapiens, UniProt Q99607 1-663); settings: protein: recombinant; tags: N-terminal GST; dsDNA, one strand shown
# ELF4, sequence (Q99607 whole entry): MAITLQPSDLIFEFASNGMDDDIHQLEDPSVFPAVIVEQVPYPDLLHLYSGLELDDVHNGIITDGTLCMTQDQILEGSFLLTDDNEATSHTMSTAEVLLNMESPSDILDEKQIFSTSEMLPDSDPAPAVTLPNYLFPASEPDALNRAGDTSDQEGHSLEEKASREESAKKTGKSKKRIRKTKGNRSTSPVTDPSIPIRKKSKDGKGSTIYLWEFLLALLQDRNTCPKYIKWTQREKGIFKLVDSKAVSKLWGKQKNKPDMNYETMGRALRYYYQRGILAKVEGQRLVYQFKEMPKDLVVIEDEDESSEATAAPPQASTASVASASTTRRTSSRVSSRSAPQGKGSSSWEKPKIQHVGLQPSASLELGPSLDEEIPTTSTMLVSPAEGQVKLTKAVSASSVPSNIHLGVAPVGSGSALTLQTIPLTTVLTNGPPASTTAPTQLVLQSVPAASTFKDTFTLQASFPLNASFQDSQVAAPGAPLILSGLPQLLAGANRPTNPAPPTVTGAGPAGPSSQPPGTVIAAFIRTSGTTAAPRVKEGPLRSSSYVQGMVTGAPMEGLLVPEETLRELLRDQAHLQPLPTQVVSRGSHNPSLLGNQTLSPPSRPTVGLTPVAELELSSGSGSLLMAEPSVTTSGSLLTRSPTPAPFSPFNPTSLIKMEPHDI
# How it was run: as §1
# [15] = biological target: T9, ELK4 (Homo sapiens, UniProt P28324-2 1-405); settings: protein: recombinant; tags: N-terminal GST; dsDNA, one strand shown
# T9 sequence: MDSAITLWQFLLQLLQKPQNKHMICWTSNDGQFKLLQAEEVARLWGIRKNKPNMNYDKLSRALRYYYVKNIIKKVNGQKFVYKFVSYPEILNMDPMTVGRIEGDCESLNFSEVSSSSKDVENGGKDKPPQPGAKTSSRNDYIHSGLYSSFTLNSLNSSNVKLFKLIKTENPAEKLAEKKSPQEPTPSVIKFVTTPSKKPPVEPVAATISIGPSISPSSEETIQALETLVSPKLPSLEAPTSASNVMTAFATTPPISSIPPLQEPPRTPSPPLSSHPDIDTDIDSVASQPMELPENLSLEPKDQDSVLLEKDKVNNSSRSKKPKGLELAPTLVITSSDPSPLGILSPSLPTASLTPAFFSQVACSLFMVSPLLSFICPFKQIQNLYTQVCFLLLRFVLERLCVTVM
# How it was run: as §1
# [16] = biological target: T10, ETV2 (Homo sapiens, UniProt O00321 1-342); settings: protein: recombinant; tags: N-terminal GST; dsDNA, one strand shown
# T10 sequence: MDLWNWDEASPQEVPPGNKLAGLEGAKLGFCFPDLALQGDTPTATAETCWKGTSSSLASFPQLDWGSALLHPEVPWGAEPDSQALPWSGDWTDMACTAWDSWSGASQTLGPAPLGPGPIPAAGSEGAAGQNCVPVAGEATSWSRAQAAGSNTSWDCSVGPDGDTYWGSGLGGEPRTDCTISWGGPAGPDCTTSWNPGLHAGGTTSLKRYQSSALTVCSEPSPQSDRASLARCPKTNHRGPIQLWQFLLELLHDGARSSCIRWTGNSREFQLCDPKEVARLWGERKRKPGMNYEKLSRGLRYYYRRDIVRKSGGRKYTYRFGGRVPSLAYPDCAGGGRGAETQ
# How it was run: as §1
# [17] = biological target: T11, ELF3 (Homo sapiens, UniProt P78545 1-371); settings: protein: recombinant; tags: N-terminal GST; dsDNA, one strand shown
# T11 sequence: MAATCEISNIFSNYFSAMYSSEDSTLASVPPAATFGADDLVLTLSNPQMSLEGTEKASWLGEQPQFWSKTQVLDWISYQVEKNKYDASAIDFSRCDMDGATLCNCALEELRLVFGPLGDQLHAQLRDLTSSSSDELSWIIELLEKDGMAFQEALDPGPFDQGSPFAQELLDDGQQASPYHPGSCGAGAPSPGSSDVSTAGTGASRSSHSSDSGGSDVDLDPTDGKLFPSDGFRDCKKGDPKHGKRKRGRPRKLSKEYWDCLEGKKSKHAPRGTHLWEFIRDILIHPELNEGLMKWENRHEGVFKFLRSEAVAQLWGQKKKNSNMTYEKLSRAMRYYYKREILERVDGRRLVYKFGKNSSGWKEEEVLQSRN
# How it was run: as §1
# [18] = biological target: CRX (Homo sapiens, UniProt O43186 1-299); settings: protein: recombinant; tags: N-terminal GST; dsDNA, one strand shown
# CRX, sequence (O43186 whole entry): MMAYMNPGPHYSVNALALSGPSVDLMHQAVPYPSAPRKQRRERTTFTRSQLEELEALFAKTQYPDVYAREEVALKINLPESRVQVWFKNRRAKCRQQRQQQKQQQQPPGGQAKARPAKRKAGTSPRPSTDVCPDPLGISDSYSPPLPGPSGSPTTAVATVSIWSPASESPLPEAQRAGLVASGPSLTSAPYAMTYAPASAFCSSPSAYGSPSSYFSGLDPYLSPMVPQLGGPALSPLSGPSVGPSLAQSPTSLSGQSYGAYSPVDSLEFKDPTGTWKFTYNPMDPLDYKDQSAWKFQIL
# How it was run: as §1
# [19] = biological target: ETV1 (Homo sapiens, UniProt P50549 1-477); settings: protein: recombinant; tags: N-terminal GST; dsDNA, one strand shown
# ETV1, sequence (P50549 whole entry): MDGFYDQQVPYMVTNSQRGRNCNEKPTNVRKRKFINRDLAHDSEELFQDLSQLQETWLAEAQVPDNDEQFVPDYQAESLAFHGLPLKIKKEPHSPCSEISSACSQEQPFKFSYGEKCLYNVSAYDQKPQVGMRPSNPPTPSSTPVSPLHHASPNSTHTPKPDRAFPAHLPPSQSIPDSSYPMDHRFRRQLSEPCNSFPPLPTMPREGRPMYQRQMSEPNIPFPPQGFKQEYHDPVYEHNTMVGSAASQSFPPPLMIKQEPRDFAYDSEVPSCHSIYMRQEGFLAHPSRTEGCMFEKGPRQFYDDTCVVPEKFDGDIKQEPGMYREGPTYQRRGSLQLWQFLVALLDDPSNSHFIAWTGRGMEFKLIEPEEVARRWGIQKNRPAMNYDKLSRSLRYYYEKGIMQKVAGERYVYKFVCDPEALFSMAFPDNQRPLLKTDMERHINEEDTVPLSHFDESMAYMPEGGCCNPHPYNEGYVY
# How it was run: as §1
sequence,measurement,setting,value
ATCCAT,binding signal,[1],"1.22 fold enrichment (6-mer frequency, TF over GST control)"
same,binding signal,[2],"1.17 fold enrichment (6-mer frequency, TF over GST control)"
same,binding signal,[3],"1.16 fold enrichment (6-mer frequency, TF over GST control)"
same,binding signal,[4],"1.11 fold enrichment (6-mer frequency, TF over GST control)"
same,binding signal,[5],"1.14 fold enrichment (6-mer frequency, TF over GST control)"
same,binding signal,[6],"1.14 fold enrichment (6-mer frequency, TF over GST control)"
same,binding signal,[7],"1.07 fold enrichment (6-mer frequency, TF over GST control)"
same,binding signal,[8],"1.18 fold enrichment (6-mer frequency, TF over GST control)"
same,binding signal,[9],"1.2 fold enrichment (6-mer frequency, TF over GST control)"
same,binding signal,[10],"1.24 fold enrichment (6-mer frequency, TF over GST control)"
same,binding signal,[11],"1.17 fold enrichment (6-mer frequency, TF over GST control)"
same,binding signal,[12],"1.23 fold enrichment (6-mer frequency, TF over GST control)"
same,binding signal,[13],"1.16 fold enrichment (6-mer frequency, TF over GST control)"
same,binding signal,[14],"1.13 fold enrichment (6-mer frequency, TF over GST control)"
same,binding signal,[15],"1.14 fold enrichment (6-mer frequency, TF over GST control)"
same,binding signal,[16],"1.19 fold enrichment (6-mer frequency, TF over GST control)"
same,binding signal,[17],"1.32 fold enrichment (6-mer frequency, TF over GST control)"
same,binding signal,[18],"1.55 fold enrichment (6-mer frequency, TF over GST control)"
same,binding signal,[19],"1.14 fold enrichment (6-mer frequency, TF over GST control)"

# Source: article PMC7862700, “An all-to-all approach to the identification of sequence-specific readers for epigenetic DNA modifications on cytosine”
